Results as given in the supplement of paper PMC11732987, “Enantioselective OTUD7B fragment discovery through chemoproteomics screening and high-throughput optimisation” (Communications Chemistry, 2025).

Experiments:
Assay in all cases: log2 ratio of Biotin-Ahx-Ub-VS probe labelling (fragment/DMSO); higher = less target engagement (more negative = stronger competition), active = hit call of the paper (q ≤ 0.05, log2 ratio ≤ -1)
Conditions in all cases: compound concentration: 200 uM; treatment time: 3 h
USP34 = USP34 (UniProt Q70CQ2)
Procedure, shortened: (§1)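 HEK293T lysate in Tris/CHAPS/IGEPAL buffer with protease inhibitors (495 µg per sample) was given fragment at 200 µM or vehicle for 3 h, in triplicate. It then received Biotin-Ahx-Ub-VS at 0.5 µM final for 1 h. Labelled DUBs were NeutrAvidin-enriched, digested with LysC and trypsin, and run by diaPASEF LC-MS/MS. Values are average log2 fragment/vehicle ratios by unpaired t-test on global-median-normalised Spectronaut quantities of proteins with ≥2 unique peptides.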

USP36 = target: T1, USP36 (UniProt Q9P275)
T1 sequence (whole entry): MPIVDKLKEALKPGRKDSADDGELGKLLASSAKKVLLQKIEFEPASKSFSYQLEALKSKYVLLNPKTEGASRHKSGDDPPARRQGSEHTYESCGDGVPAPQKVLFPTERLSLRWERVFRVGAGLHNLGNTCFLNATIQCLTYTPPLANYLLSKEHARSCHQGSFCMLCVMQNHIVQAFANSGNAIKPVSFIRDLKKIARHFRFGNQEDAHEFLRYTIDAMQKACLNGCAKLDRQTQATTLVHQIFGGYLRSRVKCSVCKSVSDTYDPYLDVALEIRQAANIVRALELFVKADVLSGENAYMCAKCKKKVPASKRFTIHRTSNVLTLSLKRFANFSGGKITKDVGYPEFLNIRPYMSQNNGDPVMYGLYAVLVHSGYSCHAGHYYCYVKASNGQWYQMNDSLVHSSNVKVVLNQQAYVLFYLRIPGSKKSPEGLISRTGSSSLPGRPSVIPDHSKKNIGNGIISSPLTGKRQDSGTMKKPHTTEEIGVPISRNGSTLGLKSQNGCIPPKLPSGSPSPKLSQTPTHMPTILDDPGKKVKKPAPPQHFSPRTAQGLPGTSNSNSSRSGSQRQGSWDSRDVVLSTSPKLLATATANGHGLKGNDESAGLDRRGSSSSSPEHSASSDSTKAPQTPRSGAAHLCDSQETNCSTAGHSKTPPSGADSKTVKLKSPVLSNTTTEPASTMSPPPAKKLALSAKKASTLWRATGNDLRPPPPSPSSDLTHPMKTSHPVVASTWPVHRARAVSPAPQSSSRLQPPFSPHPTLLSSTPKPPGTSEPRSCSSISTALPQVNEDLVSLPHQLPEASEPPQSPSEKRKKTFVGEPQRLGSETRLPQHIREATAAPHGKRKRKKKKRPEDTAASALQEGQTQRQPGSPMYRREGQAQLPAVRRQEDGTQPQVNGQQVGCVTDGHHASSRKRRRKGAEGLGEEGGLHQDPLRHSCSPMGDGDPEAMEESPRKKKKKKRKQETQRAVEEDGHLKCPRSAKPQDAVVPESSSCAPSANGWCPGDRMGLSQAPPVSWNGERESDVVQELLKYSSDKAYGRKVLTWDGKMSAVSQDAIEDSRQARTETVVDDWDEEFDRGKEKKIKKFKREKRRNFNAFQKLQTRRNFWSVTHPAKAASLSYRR
Procedure, shortened: as §1

USP38 = target: T2, USP38 (UniProt Q8NB14)
T2 sequence (whole entry): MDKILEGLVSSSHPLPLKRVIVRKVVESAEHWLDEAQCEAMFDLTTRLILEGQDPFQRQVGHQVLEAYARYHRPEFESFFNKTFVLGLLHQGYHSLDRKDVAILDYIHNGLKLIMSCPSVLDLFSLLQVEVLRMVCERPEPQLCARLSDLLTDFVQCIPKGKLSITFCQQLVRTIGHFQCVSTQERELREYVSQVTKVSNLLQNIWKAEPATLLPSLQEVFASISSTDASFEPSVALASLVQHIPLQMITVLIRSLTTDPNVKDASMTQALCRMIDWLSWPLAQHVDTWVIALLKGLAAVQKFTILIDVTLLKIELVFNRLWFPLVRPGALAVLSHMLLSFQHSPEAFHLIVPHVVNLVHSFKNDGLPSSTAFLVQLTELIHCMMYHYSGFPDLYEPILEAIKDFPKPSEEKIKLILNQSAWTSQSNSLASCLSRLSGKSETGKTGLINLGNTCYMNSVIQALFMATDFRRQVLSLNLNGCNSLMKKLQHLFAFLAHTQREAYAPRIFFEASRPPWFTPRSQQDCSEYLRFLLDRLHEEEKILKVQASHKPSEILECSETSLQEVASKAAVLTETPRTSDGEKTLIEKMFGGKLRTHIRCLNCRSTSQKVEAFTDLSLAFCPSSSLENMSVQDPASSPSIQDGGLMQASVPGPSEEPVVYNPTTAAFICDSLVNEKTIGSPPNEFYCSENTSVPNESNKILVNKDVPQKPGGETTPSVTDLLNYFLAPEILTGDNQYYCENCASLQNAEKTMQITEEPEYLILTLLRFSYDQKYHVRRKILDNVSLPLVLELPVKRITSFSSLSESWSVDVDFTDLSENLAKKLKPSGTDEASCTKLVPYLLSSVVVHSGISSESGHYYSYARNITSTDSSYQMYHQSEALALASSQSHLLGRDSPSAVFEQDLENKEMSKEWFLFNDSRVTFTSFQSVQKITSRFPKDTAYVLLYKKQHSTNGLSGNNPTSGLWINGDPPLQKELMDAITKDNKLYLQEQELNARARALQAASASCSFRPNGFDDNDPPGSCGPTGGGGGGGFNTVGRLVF
Procedure, shortened: as §1

USP39 = target: T3, USP39 (UniProt Q53GS9)
T3 sequence (whole entry): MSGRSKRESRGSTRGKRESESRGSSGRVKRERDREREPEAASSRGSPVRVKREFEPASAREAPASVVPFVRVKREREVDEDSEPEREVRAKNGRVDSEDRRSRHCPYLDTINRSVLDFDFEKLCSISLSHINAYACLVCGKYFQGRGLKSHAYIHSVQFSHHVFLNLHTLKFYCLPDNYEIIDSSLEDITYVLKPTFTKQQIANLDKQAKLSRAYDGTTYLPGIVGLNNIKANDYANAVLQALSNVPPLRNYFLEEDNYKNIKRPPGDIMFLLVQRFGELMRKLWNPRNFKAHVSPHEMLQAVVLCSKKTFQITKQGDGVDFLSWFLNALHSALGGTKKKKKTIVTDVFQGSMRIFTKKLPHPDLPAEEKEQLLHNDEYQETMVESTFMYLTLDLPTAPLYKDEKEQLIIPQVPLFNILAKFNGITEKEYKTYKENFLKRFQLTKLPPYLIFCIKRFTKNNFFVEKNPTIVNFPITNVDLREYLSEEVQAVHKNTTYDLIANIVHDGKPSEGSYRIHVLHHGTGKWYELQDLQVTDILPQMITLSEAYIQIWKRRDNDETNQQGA
Procedure, shortened: as §1

USP4 = target: T4, USP4 (UniProt Q13107)
T4 sequence (whole entry): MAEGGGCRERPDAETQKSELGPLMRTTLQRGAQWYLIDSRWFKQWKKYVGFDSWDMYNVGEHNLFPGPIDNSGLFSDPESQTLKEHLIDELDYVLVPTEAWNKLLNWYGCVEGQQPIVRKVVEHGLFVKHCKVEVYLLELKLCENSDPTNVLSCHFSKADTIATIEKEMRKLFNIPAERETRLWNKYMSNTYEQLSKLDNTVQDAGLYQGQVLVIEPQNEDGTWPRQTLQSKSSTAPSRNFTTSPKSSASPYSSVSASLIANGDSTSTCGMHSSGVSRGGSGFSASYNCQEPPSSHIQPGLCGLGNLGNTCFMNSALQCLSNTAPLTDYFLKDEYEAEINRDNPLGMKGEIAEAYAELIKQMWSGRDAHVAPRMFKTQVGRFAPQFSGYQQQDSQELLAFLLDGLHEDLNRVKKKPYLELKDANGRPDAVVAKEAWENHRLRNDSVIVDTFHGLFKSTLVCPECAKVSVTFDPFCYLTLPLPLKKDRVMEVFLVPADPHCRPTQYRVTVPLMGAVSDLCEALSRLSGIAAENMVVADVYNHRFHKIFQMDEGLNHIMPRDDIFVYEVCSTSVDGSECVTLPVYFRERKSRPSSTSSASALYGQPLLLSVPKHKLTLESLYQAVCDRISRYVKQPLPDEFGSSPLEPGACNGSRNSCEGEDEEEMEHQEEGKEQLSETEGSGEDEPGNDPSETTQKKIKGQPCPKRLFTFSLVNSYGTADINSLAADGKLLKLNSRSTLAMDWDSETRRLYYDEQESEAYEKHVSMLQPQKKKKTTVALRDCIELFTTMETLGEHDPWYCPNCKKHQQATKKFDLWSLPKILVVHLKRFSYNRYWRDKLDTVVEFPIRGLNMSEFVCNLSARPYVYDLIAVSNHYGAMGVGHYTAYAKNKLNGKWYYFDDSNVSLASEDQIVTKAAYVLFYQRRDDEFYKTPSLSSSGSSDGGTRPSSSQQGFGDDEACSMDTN
Procedure, shortened: as §1

Measured: log2 ratio of Biotin-Ahx-Ub-VS probe labelling

Chain of USP34 (Q70CQ2 whole entry, the tested form may be a part): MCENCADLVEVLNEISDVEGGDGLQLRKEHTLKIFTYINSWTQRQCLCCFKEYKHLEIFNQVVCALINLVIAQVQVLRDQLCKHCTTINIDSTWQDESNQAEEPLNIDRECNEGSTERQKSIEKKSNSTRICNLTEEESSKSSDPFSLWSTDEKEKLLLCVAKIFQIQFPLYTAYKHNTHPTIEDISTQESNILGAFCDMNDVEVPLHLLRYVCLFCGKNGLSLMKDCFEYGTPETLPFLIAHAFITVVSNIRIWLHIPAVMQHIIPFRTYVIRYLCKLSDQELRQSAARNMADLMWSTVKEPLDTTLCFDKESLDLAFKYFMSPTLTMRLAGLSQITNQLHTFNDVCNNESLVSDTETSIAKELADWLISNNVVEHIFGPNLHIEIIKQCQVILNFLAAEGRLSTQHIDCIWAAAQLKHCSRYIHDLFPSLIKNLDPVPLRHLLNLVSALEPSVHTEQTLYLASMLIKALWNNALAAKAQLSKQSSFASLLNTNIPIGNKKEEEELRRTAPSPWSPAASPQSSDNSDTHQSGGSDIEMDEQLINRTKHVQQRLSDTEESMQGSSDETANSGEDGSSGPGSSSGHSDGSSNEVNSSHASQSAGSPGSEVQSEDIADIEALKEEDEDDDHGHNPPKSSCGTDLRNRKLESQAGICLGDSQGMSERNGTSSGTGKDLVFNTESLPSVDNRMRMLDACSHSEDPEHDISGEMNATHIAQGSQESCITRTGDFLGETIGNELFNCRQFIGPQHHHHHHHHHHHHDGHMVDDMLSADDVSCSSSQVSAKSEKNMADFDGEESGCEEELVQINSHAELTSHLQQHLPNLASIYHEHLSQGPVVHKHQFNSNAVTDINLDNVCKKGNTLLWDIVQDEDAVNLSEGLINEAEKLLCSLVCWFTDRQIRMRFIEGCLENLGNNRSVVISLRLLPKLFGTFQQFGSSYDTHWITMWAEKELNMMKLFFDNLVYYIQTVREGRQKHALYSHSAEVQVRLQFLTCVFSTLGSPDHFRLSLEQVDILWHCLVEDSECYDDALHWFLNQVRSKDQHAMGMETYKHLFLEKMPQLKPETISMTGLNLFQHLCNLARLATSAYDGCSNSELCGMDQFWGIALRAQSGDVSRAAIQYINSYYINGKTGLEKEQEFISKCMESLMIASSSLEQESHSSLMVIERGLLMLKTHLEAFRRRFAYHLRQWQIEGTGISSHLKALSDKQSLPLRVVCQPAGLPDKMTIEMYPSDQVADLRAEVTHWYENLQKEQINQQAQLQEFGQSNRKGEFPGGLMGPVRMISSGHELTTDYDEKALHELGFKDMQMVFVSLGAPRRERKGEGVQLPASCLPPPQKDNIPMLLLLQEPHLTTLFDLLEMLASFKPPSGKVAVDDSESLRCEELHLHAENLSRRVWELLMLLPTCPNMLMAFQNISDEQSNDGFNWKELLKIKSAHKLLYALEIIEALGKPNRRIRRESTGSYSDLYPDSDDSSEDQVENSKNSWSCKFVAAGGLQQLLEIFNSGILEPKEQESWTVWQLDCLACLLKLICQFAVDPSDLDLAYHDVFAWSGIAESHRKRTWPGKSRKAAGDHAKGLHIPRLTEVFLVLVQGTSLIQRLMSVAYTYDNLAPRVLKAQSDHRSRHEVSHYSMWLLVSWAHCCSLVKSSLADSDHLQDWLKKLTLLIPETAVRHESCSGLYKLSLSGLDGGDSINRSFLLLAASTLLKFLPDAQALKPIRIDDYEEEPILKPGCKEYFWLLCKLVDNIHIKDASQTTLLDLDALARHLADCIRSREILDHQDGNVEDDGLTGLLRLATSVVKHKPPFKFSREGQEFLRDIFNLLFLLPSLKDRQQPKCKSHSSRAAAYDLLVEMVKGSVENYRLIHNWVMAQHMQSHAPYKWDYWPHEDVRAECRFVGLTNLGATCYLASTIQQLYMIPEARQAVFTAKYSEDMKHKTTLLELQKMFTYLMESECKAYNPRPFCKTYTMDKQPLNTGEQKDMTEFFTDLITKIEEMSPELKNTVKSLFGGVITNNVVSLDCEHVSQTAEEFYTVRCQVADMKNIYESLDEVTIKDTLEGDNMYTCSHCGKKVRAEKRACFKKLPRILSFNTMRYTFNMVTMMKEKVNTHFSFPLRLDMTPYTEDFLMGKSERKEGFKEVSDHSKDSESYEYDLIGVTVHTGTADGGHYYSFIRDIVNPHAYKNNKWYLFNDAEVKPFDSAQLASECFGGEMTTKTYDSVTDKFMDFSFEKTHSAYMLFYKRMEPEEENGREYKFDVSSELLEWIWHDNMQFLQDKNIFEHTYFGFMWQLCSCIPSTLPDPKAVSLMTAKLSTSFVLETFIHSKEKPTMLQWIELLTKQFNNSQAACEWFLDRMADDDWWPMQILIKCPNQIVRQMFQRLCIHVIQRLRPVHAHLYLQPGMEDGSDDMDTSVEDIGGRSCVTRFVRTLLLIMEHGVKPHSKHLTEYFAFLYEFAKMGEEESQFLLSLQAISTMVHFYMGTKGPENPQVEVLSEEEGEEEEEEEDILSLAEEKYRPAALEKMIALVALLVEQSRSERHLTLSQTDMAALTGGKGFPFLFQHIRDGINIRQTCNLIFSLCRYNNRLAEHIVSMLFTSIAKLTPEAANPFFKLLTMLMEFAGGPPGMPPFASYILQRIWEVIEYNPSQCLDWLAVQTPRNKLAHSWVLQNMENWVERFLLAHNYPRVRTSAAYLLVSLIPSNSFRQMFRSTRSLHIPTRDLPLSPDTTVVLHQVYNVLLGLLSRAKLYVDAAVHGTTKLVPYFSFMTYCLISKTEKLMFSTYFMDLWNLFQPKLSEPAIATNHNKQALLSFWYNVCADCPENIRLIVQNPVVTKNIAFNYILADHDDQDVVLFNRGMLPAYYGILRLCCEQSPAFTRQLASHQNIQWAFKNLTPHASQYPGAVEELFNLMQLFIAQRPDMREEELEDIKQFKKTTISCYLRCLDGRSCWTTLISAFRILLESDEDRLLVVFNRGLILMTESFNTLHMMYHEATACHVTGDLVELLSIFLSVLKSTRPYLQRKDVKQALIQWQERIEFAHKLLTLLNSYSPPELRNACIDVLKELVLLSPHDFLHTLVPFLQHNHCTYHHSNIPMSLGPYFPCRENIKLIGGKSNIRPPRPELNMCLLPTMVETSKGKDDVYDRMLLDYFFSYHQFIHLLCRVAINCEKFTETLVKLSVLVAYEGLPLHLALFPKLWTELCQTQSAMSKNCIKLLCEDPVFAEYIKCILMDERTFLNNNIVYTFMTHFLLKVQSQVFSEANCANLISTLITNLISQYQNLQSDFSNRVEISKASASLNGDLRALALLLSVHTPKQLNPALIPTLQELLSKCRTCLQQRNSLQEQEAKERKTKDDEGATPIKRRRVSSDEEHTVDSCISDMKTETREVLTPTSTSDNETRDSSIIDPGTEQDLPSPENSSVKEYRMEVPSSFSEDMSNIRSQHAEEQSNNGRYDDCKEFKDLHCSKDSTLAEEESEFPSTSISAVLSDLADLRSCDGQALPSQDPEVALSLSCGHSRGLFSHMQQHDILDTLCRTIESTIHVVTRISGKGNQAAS

Cc1ccc(N2CCC(NC(=O)CCl)C2=O)cc1 (stereo not given)
inactive: USP34 0.132 | USP36 -0.156 | USP38 0.0543 | USP39 0.064 | USP4 0.0879
